Results taken from PubChem BioAssay (Tox21).
“And” between values parts separate entries of the source, which are not always exact repeats. Identical values can stand only once. Results filed as inconclusive are left out. Where a call stands in place of a potency, no number is given. Some structures have more than one record in an assay (separate samples or runs), and their calls can disagree. The source made the active and inactive calls. The call rests on the fitted dose curve.
Potency means the concentration at half of the fitted maximal effect.

What follows are compounds tested against Acetylcholinesterase (Homo sapiens) (UniProt P22303) (assay: Acetylcholinesterase (AChE) small molecule antagonists: colormetric cell-based qHTS assay (AID 1347395; further: nearly all actives have a fitted effect of over 30% in size)). Settings: SH-SY5Y cells AChE activity, colorimetric (Ellman); series mostly up to 115 µM; activity, negative = inhibition: at the top concentration.
Sequence of Acetylcholinesterase (Homo sapiens) (P22303 whole entry, looked up): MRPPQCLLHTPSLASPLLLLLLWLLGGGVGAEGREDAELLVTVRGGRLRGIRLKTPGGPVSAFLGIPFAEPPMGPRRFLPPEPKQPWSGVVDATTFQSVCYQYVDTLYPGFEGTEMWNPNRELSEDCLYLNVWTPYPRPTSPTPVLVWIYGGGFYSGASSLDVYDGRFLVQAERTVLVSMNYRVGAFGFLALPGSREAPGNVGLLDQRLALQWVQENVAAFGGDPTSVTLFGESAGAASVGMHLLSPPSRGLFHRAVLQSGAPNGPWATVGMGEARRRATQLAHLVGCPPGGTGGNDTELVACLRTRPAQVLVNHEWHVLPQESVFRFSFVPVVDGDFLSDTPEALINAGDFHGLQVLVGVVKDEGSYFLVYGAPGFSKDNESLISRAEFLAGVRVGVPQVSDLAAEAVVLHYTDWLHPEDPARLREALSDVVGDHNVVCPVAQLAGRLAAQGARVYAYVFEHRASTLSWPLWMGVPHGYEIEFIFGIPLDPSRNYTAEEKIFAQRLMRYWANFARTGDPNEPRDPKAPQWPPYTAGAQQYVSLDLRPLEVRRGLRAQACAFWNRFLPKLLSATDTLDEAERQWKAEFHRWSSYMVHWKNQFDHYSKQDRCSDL
Excerpt: National Center for Advancing Translational Sciences [NCATS]
Division of Preclinical Innovation [DPI]
U.S. Environmental Protection Agency [EPA]
National Institutes of Environmental Health Sciences [NIEHS]
National Toxicology Program [NTP]
U.S. Food and Drug Administration [FDA]
Acetylcholinesterase (AChE) is the primary cholinesterase in the body that hydrolyzes a key neurotransmitter, acetylcholine. Inhibition of AChE activity can lead to neurotoxicity. The known inhibitors include organophosphorous pesticides (OP), chemical warfare agents, drugs, and various phytochemicals.
A homogenous cell-based assay using the Amplite Colormetric acetylcholinesterase assay kit (AAT Bioquest, Sunnyvale, CA) was used to evaluate the chemicals in the Tox21 10K library that inhibit AChE activity. The assay uses 5, 5-dithiobis-(2-nitrobenzoic acid) (DTNB) to quantify the thiocholine produced from the hydrolysis of acetylthiocholine by AChE from the SH-SY5Y cells.
Tox21 Assay Protocol Summary:
For the cell-based AChE assay, 2,000 SH-SY5Y cells in 4 uL/well were dispensed into black, clear-bottom 1536-well plates using a Multidrop Combi dispenser (Thermo Scientific, MA). The assay plates were incubated overnight at 37 C to allow cells to attach to the wells, followed by the transfer of 23 nL of compound or DMSO (vehicle control) by a Pintool Station (Wako Automation, CA). The plates were incubated for 30 min at 37 C and 5% CO2, followed by the addition of 4 uL of detection cocktail solution (DTNB, acetylthiocholine) into each well using a Flying Reagent Dispenser (Beckman Coulter, CA) and then 90 min incubation at 37 C.
In the case of `C[C@]12CCC(=O)C(O)=C1CC[C@@H]1[C@@H]2CC[C@]2(C)C(=O)CC[C@@H]12`, the Potency was “inactive”.
In the case of `CCN(CC)C(=O)SCc1ccc(Cl)cc1`, the Potency was “inactive”.
In the case of `CCc1cccc(CC)c1N(COC)C(=O)CCl`, the Potency was “inactive”.
`O=C(O)C(F)(F)C(F)(F)C(F)(F)C(F)(F)C(F)(F)C(F)(F)C(F)(F)F` was tested, and the “activity, negative = inhibition” value was 1.77% (inactive).
In the case of `CCOc1cc(C=O)ccc1O`, the Potency was “inactive”.
With `c1ccc(N=Nc2ccccc2)cc1` the Potency was “inactive”.
With `c1ccc(-c2cccc(-c3ccccc3)c2)cc1` the Potency was “inactive”.
In the case of `CCCCC(CC)COC(=O)Cl` (stereo not given), the Potency was “inactive”.
With `COC(=O)c1sccc1S(=O)(=O)NC(=O)Nc1nc(C)nc(OC)n1` the Potency was “inactive”.
For `CCN(CC)N=O`, the Potency was “inactive”.
In the case of `Nn1cnnc1`, the Potency was “inactive”.
For `Nc1cccnc1`, the Potency was “inactive”.
For `Cc1ccc(OP(=O)(Oc2ccc(C)cc2)Oc2ccc(C)cc2)cc1`, the Potency was “inactive”.
For `N#CC(Br)Br`, the Potency was “inactive”.
In the case of `CCC(C)c1cc([N+](=O)[O-])cc([N+](=O)[O-])c1O` (stereo not given), the Potency was “inactive”.
In the case of `CCCCCCOC(=O)c1ccccc1C(=O)OCCCCCC`, the “activity, negative = inhibition” value was -1.49% (inactive).
For `O=S(=O)(Oc1ccc(Cl)cc1)c1ccc(Cl)cc1`, the Potency was “inactive”.
For `CC(C)Oc1cc(-n2nc(C(C)(C)C)oc2=O)c(Cl)cc1Cl`, the Potency was “inactive”.
`C=CCc1ccc2c(c1)OCO2` was tested, and the Potency was “inactive”.
`CCCCN(CCCC)N=O` was tested, and the Potency was “inactive”.
In the case of `CCCCC(CC)COC(=O)c1ccc(C(=O)OCC(CC)CCCC)c(C(=O)OCC(CC)CCCC)c1` (stereo not given), the Potency was “inactive”.
`CC(C)N(C(=O)SCC(Cl)=C(Cl)Cl)C(C)C` was tested, and the Potency was “inactive”.
With `COP(=O)(OC)OC` the Potency was “inactive”.
For `O=[N+]([O-])c1cccc2ccccc12`, the Potency was “inactive”.
With `O=C(O)CC[N+](=O)[O-]` the Potency was “inactive and 8.94 µM (active)”.
`Nc1ccc(Cl)c(Cl)c1` was tested, and the Potency was “inactive”.
`COc1ccc(C=O)cc1` was tested, and the Potency was “inactive”.
In the case of `C#C[C@]1(O)CC[C@H]2[C@@H]3CCC4=CC(=O)CC[C@]4(C)[C@H]3CC[C@@]21C`, the Potency was “inactive”.
For `CC(C)NC(C)C`, the Potency was “inactive”.
`COP(=S)(OC)Oc1ccc([N+](=O)[O-])cc1` was tested, and the Potency was 25.2 µM (active).
With `C=C(C)[C@H]1Cc2c(ccc3c2O[C@@H]2COc4cc(OC)c(OC)cc4[C@@H]2C3=O)O1` the Potency was “inactive”.
`CCC(C)(c1ccc(O)cc1)c1ccc(O)cc1` was tested, and the Potency was “inactive”.
For `Cc1cccc(N)c1N`, the Potency was “inactive”.
With `N#Cc1cc(Br)c(O)c(Br)c1` the Potency was “inactive”.
`NNC(=S)NN` was tested, and the Potency was “inactive”.
In the case of `CCN(N=O)C(N)=O`, the Potency was “inactive”.
In the case of `CCCCCc1cc(O)cc(O)c1`, the Potency was “inactive”.
`CCCCCCCCCCCOC(=O)c1ccccc1C(=O)OCCCCCCCCCCC` was tested, and the Potency was “inactive”.
In the case of `CCC(C)c1ccc(O)cc1` (stereo not given), the Potency was “inactive”.
`CC(C)=CC1C(C(=O)OCc2coc(Cc3ccccc3)c2)C1(C)C` (stereo not given) was tested, and the Potency was “inactive”.
